VHR inh abs = VHR1 phosphatase inhibitors, primary screen, biochemical, absorbance, uHTS; Dual specificity protein phosphatase 3 (Homo sapiens), P51452; recombinant VHR phosphatase, pNPP absorbance; inhibition, % at 13.3 µM; hit rate 0.52% among 290,000; AID 1654, 2009; in the data active = inhibition above about 50%
Target sequence (P51452 whole entry, looked up): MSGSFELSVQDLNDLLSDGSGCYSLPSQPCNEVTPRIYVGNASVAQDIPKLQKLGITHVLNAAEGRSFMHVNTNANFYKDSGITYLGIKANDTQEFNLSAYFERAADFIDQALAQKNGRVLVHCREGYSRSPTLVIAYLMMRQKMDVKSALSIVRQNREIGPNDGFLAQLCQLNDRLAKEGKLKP
Mtb RmlCD inh = M. tuberculosis RmlC/RmlD coupled enzyme inhibitors, primary screen, biochemical, compound mixtures, 384-well, from 1536-well plates; dTDP-4-dehydrorhamnose reductase (Mycobacterium tuberculosis (strain ATCC 25618 / H37Rv)) …; RmlC+RmlD coupled enzyme assay, percent inhibition; primary screen in compound mixtures; inhibition, % at 3.6 µM; hit rate 0.03% among 160,000; AID 1533, 2009; in the data active = inhibition mostly above about 34%, no sharp cut-off
Active calls of the source: *; · = no result shown. In the library only some 0.54% were active in any assay of this set; here they are far more common.

SMILES | VHR inh abs | Mtb RmlCD inh
CCOc1ccc(CC(C(N)=O)C(N)=O)cc1CN(C)C | 23 | ·
O=C(CCCc1c[nH]c2ccccc12)Nc1ncccc1O | 6 | ·
COc1cccc(/C=C2\SC(=S)N(CC(=O)N(C)C3CCS(=O)(=O)C3)C2=O)c1 (stereo not drawn) | 20 | ·
CCn1c(COc2ccc(=O)n(-c3ccccc3)n2)n[nH]c1=S | 34 | 4
O=C(O)C1CCCC2CN3CCc4c([nH]c5ccccc45)C3C(O)C21 (stereo not drawn) | 56* | ·
Cc1ccc(-c2cc(-c3ccccc3)nc(Cl)n2)cc1 | 30 | 5
CCOc1ccccc1C1CC(=O)Nc2c1c(=O)n(C)c(=O)n2C (stereo not drawn) | -14 | -6
Cn1c(=O)c(C(=O)NC2CCCCCC2)c(O)c2ccccc21 | 60* | ·
COc1ccc(-c2csc(NC(=O)C3CCCCN3S(=O)(=O)c3ccccc3)n2)cc1 (stereo not drawn) | 19 | ·
COc1ccc(-c2nnc(SCC(=O)Nc3ccc(C)cc3)n2C)cc1 | 2 | 4
O=C(CCl)Nc1cccc2ncccc12 | 26 | ·
NNC(=O)CN1C(c2ccccc2Br)=Nc2ccc(Br)cc2C1c1ccccc1 (stereo not drawn) | 8 | ·
COC(=O)c1sccc1NC(=S)N1CCCCC1C (stereo not drawn) | 16 | 8
O=C(Cn1c(/C=C/c2ccccc2)nc2ccccc21)Nc1ccc(F)cc1 | 51* | 9
CCC1CN(C(=O)NCc2ccc(C)cc2)c2cc(Cl)ccc2O1 (stereo not drawn) | -12 | ·
CCC(=O)N1CCN(c2ccccc2NC(=O)COc2ccccc2Cl)CC1 | -2 | 8
CC(=O)Oc1c(I)cc(I)cc1C(=O)Nc1ccc(Cl)cc1 | 10 | ·
CCCCc1cc(=O)oc2c(CN(CC)CC)c(O)c(Cl)cc12 | 52* | 10
COCCCNC(=S)N1CCCN(c2nc3cc(C)c(C)cc3cc2C#N)CC1 | 16 | ·
CCC(C)NC(=O)N[C@@H](CCSC)C(=O)OC (stereo partly drawn) | 56* | 11
COC(=O)c1[nH]c2ccccc2c1NC(=O)CN1CCCCCC1 | -17 | 17
CCSc1nc2sccc2c(=O)n1-c1ccccc1 | 11 | ·
S=c1[nH]nc(-c2ccc(Cl)cc2Cl)n1-c1ccc(Cl)cc1 | 16 | ·
Cc1cc(C)cc(-n2ncc3c2CCCC3NC(=O)CN2CCCCC2=O)c1 (stereo not drawn) | 1 | ·
O=C(Nc1nc2ccccc2s1)c1cc(-c2ccco2)nc2ccccc12 | 21 | 37*
SMILES | VHR inh abs | Mtb RmlCD inh
O=C(CN1C(=O)CSc2ccc(S(=O)(=O)N3CCCCC3)cc21)NCc1ccccc1Cl | 56* | ·
Cc1[nH]nc(SCC(=O)NC2CCCCC2)c1[N+](=O)[O-] | 54* | -10
COC(C(=O)N/N=C(\C)c1ccc(O)cc1)c1ccccc1 (stereo not drawn) | 5 | ·
O=C(NCCN1CCOCC1)Nc1ccc(Cl)cc1 | -11 | ·
CCOC(=O)C1(CC2CCCCO2)CCN(Cc2nc(C(C)C)cs2)CC1 (stereo not drawn) | -4 | 0
Cc1ccc(N(CC(=O)N2CCN(Cc3ccccc3)CC2)S(C)(=O)=O)cc1C | 43 | ·
Cc1ccc(C(=O)N2CC3(C(C)C)CN(C(=O)c4ccc(C)cc4)CC(C(C)C)(C2)C3=O)cc1 | 18 | ·
O=C(COC(=O)C12CC3CC(CC(C3)C1)C2)Nc1nccs1 | 52* | ·
COC(=O)c1sccc1NC(=S)N1C(C)CCCC1C (stereo not drawn) | 51* | -3
CCNC(=O)COC(=O)CCC(=O)c1cccs1 | 4 | -13
Cc1ccc(-c2nc(S(=O)(=O)c3ccc(C)cc3)c(N(C)C)o2)cc1 | -2 | ·
Cc1c(C(=O)N2CCCC2)oc2c1-c1nn(CC(=O)NCCCN3CCCCC3)cc1CC2 | 47 | ·
COc1ccc(C2c3c(ncn(CCN4CCOCC4)c3=N)Oc3ccc4ccccc4c32)cc1 (stereo not drawn) | 3 | ·
CCOc1ccc(NC(=O)CC2C(=O)N(c3ccccc3)C(=O)N2CCc2cccs2)cc1 (stereo not drawn) | 7 | 11
COc1ccc2cc3[n+](cc2c1OC)CCc1cc2c(cc1-3)OCO2 | 4 | ·
COc1cccc(C2C(C(=O)OC(C)C)=C(C)Nc3ncnn32)c1 (stereo not drawn) | 14 | 10
Nc1nnc(SCC(=O)Nc2ccc(Cl)c(C(=O)O)c2)s1 | 56* | -5
O=C(Nc1ccccc1F)Nc1ccccc1OC(F)F | 56* | -15
COc1ccc(CNCc2cc3c(cc2[N+](=O)[O-])OCO3)cc1 | 53* | ·
CCC(C)(C)NC(=O)C(c1cccc(OC)c1OC)N(C(=O)CCC(=O)Nc1cc(C)on1)c1ccc2c(c1)OCCO2 (stereo not drawn) | 27 | ·
COc1ccc(NC2CCCN(C(=O)CCc3ccncc3)C2)cc1OC (stereo not drawn) | 54* | ·
Cc1c(S(=O)(=O)Nc2ccc(Oc3ccccc3)cc2)c(=O)n(C)c(=O)n1C | 38 | ·
CC/C(=C1/C(=O)CC(C)(C)C(C(=O)OC)C1=O)N1CCCC1 (stereo not drawn) | 29 | 1
O=S(=O)(NCCc1cn2ccccc2n1)c1ccc(-c2ccccc2)cc1 | 57* | ·
O=C(NCc1ccccc1F)Nc1ccc([N+](=O)[O-])cc1 | 56* | -9
SMILES | VHR inh abs | Mtb RmlCD inh
CSc1nnc2ccc(-c3cccs3)nn12 | 8 | -10
CCOc1cc(/C=C2/SC(=Nc3ccccc3)N(Cc3cccnc3)C2=O)ccc1OCC#N | 13 | -2
Cc1ccc(-c2n[nH]c(=O)c3ccccc23)cc1S(=O)(=O)NCCN1CCOCC1 | 13 | ·
O=C(Nc1nnc(-c2ccccc2Cl)o1)c1nc2ccccc2s1 | 53* | 10
CN(C)CCCNS(=O)(=O)c1ccc(-n2nnc3ccccc32)c([N+](=O)[O-])c1 | 58* | ·
CC1CCOC2(O1)C(=O)N(CN1CCN(c3cccc(Cl)c3)CC1)c1ccccc12 (stereo not drawn) | 27 | 19
CC(=O)NCCNC(=O)c1ccc(CSc2nc3ccccc3s2)cc1 | 60* | ·
Nc1ncc(Br)cc1S(=O)(=O)Nc1cc(C(F)(F)F)cc(C(F)(F)F)c1 | 14 | ·
C=CCCC(=O)N1CCC(n2nccc2NC(=O)CCCc2ccccc2)CC1 | -9 | ·
COc1ccccc1NS(=O)(=O)c1ccc2c(c1)OCCO2 | 58* | ·
Cc1ccccc1N(CC(=O)NCc1ccccc1)C(=O)CCC(=O)Nc1nccs1 | 51* | ·
O=S(=O)(Nc1nc2ccccc2s1)c1ccc(Cl)nc1 | 22 | 2
O=C(NC1CCCCC1)C1CCN(C(=O)NCc2ccccc2)CC1 | 21 | -7
COc1ccccc1-c1coc2c(CN3CCC(C)CC3)c(O)ccc2c1=O | 57* | ·
CCCCCCCSc1nsc(N)n1 | 57* | ·
CC(C(=O)NCCCc1ccccc1)c1ccc([N+](=O)[O-])cc1 (stereo not drawn) | 12 | 6
COc1ccc(-c2cc(=O)oc3c(O)c(O)ccc23)cc1 | 59* | ·
CCC(C)NC(=O)c1ccc(CSCc2ccccc2Cl)o1 (stereo not drawn) | -8 | ·
C1CCN(Cc2nnnn2CC2CCCO2)CC1 (stereo not drawn) | 14 | -4
COc1ccc(C(=O)Nc2ccc(NC(=O)CSc3nnc(-c4ccncc4)n3C)cc2)cc1 | 19 | ·
Cc1ccc(S(=O)(=O)n2ccc3c2CCCC3=O)cc1 | -16 | ·
O=C(Cc1ccccc1[N+](=O)[O-])NNC(=O)Nc1ccc2c(c1)OCO2 | 50* | ·
O=[N+]([O-])c1ccccc1/C=C\C=N\N1CCN(c2ccccc2)CC1 | 19 | 9
COc1cc(C(=O)N/C(=C\c2cn(C)c3ccccc23)C(=O)NCCCN2CCOCC2)cc(OC)c1OC | 46 | ·
CC/C(=N\NC(=O)C1CCCC1)c1cccc(Br)c1 | 11 | ·
Oc1ccc(N2CCN(CC(O)c3ccccc3)CC2)cc1 (stereo not drawn) | 50* | ·

Assay outcomes (PubChem)
